Mtb betalactam – beta-lactam sensitization of Mtb H37Rv | M. tuberculosis H37Rv growth with meropenem, percent inhibition | inhibition, % at 25 µM | 330,000 tested, 0.27% active;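 note: growth measured after seven days incubation then overnight dye step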
RecA intein inh – Mtb RecA intein splicing inhibition. P9WHJ3. cell-free RecA intein splicing, fluorescence. inhibition, % (test concentration not listed). 290,000 tested, 0.75% active; in the data active = inhibition above about 30%
FBA Mtb inh – inhibitors of M. tuberculosis fructose-bisphosphate aldolase; P9WQA3; purified M. tuberculosis FBA, fluorescence read-out; inhibition, % at 1 µM; 360,000 tested, 2.3% active; AID 588726; in the data active = inhibition above about 27%
Target sequence (P9WQA3 whole entry, looked up): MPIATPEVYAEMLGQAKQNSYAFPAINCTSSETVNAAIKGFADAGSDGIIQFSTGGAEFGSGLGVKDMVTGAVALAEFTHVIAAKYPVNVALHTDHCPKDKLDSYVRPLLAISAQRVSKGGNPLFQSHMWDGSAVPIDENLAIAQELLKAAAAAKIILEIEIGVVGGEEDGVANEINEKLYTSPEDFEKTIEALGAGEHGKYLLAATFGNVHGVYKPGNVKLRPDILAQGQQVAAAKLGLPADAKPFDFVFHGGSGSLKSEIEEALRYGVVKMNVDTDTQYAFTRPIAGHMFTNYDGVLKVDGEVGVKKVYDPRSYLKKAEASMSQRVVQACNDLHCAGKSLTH
CCHFV vOTU inh – CCHFV vOTU protease inhibition; 370,000 tested, 0.55% active; Pep-AMC fluorescence; inhibition, % at 11.5 µM; AID 651958; in the data active = inhibition above about 30%
GDH-TPI counter-1 – counter-screen for M. tuberculosis FBA inhibitors: GDH-TPI coupled enzymes. GDH-TPI coupled enzyme counterscreen, NADH absorbance. inhibition, % at 4.8 µM. 360,000 tested, 1.2% active. AID 588335; in the data active = inhibition above about 30%
Mtb FBA confirm – Mtb FBA inhibition, confirmed | shares compounds with FBA Mtb inh | purified M. tuberculosis FBA, fluorescence read-out | inhibition, % at 1 µM | 5,600 tested, 78% active | AID 651616; in the data active = inhibition above about 27%
GDH-TPI counter-2 – GDH-TPI inhibition counter-screen for FBA inhibitors; shares compounds with FBA Mtb inh; GDH-TPI coupled enzyme counterscreen, fluorescence; inhibition, % at 1 µM; 5,600 tested, 81% active; AID 652141; in the data active = inhibition above about 10%
GDH-TPI DR – inhibits GDH-TPI coupling enzymes in dose response. shares compounds with FBA Mtb inh. 170 tested, 79% active. GDH-TPI coupled enzyme assay, fluorescence, artifact counterscreen. IC50, µM
Large screens that a line does not name were inactive (follow-up assays come after a bar, where shown). Compounds with a hit are over-represented: about 4.2% of the library has one in this group of screens. Unless noted, the rule behind the calls is not given here.

COC(=O)c1ccccc1NC(=S)NC(=O)c1ccccc1	none
C[C@H]1COc2cc(Br)ccc2S(=O)(=O)N1Cc1cn(Cc2ccc(Cl)cc2)nn1	none (no result: Mtb betalactam, RecA intein inh, FBA Mtb inh, GDH-TPI counter-1)
CC1=C(C#N)C(/C=N/OCc2ccc(Cl)cc2)CC(=O)N1 (stereo unspecified)	FBA Mtb inh 35 | Mtb FBA confirm inactive | GDH-TPI counter-2 17
COc1ccccc1-c1cc(-c2ccc(O)cc2)nc(N)c1C#N	FBA Mtb inh 66.4 | Mtb FBA confirm 139.9 | GDH-TPI counter-2 109.2
CCCC[C@H]1C2CC(OC(=O)NCCCC(=O)OCC)C(C2)[C@H]2CCCCN21 (stereo partly specified)	none (no result: Mtb betalactam, RecA intein inh, FBA Mtb inh, GDH-TPI counter-1)
COCCN(C(=O)CCC(=O)Nc1cc(C)on1)C(C(=O)NC1CCCC1)c1ccccc1C (stereo unspecified)	none
CNc1ccccc1C(=O)OCC(=O)N1CCN(c2ccc(OC)cc2)CC1	FBA Mtb inh 73 | Mtb FBA confirm inactive | GDH-TPI counter-2 inactive
CC(=O)Nc1ccccc1NS(=O)(=O)c1cccc([N+](=O)[O-])c1	FBA Mtb inh 99.1 | Mtb FBA confirm active | GDH-TPI counter-2 175.2
CC(C)NC(=O)NC(=O)COC(=O)/C=C/c1ccc2c(c1)OCO2	none
O=S1(=O)c2c(cccc2N2CCSCC2)Oc2ccccc2CN1Cc1cn(Cc2cccc(F)c2)nn1	none (no result: Mtb betalactam, RecA intein inh, FBA Mtb inh, GDH-TPI counter-1)
COC(=O)[C@]12C[C@H](CC(=O)NCc3ccc(C)o3)C(=O)N(Cc3ccc(Cl)cc3Cl)C1=C[C@H](C(C)(C)C)O[C@@H]2C	none (no result: Mtb betalactam, RecA intein inh, FBA Mtb inh, GDH-TPI counter-1)
COc1ccc(-c2cc(-c3cccnc3)c(C#N)c(N)n2)cc1	FBA Mtb inh 71.4 | Mtb FBA confirm 134.7 | GDH-TPI counter-2 105.7
Cc1ccc(/C=N/Nc2ccc(Cl)nn2)cc1	none
C/C(=C/CCC(C)C1CCC2(C)C3CCC4C(C)(C)C(=O)CCC4(C)C3=CCC12C)C(=O)O (stereo unspecified)	none (no result: Mtb betalactam, FBA Mtb inh, CCHFV vOTU inh, GDH-TPI counter-1)
COc1cc2[nH]c3c(N4CCN(c5ccccn5)CC4)ncnc3c2cc1OC	FBA Mtb inh 29 (no result: CCHFV vOTU inh) | Mtb FBA confirm inactive | GDH-TPI counter-2 inactive
Cc1cc(OCC(=O)NCC(O)c2ccccc2)c2c3c(c(=O)oc2c1)CCCC3 (stereo unspecified)	none
COc1cc2c(cc1OC)-c1nnc(-c3ccco3)n1C1(CCCC1)C2	FBA Mtb inh 47 | Mtb FBA confirm 108 | GDH-TPI counter-2 84
CCCc1cc2c(=O)n(NC(=O)c3nn(C)cc3[N+](=O)[O-])c(C)nc2s1	none
CCOC(=O)Nc1nnc(-c2ccccc2OC)s1	FBA Mtb inh 42 | Mtb FBA confirm 137 | GDH-TPI counter-2 98
O=C(N/N=C/c1c(O)n(CCc2ccccc2)c(=O)[nH]c1=O)c1ccncc1	none
COc1ccc(Cn2ccc3ccc(-c4ccc5ccn(C(=O)C6CCCCC6)c5c4)cc32)cc1	none (no result: Mtb betalactam, RecA intein inh, FBA Mtb inh, GDH-TPI counter-1)
CCOC(=O)C1=C(C)NC(C)=C(C(=O)OC)C1c1cccc(Cl)c1Cl (stereo unspecified)	FBA Mtb inh 41 | Mtb FBA confirm inactive | GDH-TPI counter-2 inactive | GDH-TPI DR inactive
Cc1[nH]nc2c1C(c1ccc(Br)cc1)N(c1ccccc1)C2=O (stereo unspecified)	none (no result: Mtb betalactam, RecA intein inh, FBA Mtb inh, GDH-TPI counter-1)
CC(C)=CCOc1ccc2c(C)c(CC(=O)N3C[C@H]4C[C@@H](C3)c3cccc(=O)n3C4)c(=O)oc2c1C	FBA Mtb inh 107 (no result: RecA intein inh) | Mtb FBA confirm 183 | GDH-TPI counter-2 129
COc1ccc(CCNC(=O)COc2ccc(S(=O)(=O)N3CCOCC3)cc2C)cc1	FBA Mtb inh 105 | Mtb FBA confirm 126 | GDH-TPI counter-2 104
Nc1nc2c(ncn2[C@@H]2O[C@H](C(=O)NCCCc3ccccc3)[C@@H](O)[C@H]2O)c(=O)[nH]1	none (no result: Mtb betalactam, RecA intein inh, FBA Mtb inh, GDH-TPI counter-1)
CCc1ccc(-n2nc3cc(C)c(N)cc3n2)cc1	FBA Mtb inh 56 | Mtb FBA confirm 63 | GDH-TPI counter-2 69
CCOC(=O)CSc1nc2sc3c(c2c(=O)n1-c1ccccc1)CCN(C)C3	none
CN1[C@H](Cc2ccccc2)COc2cc(N3CCCC3)ccc2S1(=O)=O	none (no result: Mtb betalactam, RecA intein inh, FBA Mtb inh, GDH-TPI counter-1)
CC(/C=N/Nc1nc(N2CCCCC2)nc(N2CCCCC2)n1)=C\c1ccccc1	none
COC(=O)Nc1nncs1	FBA Mtb inh 50 | Mtb FBA confirm 145 | GDH-TPI counter-2 130
Cc1nc(-c2coc3c(CN(C)C)c(O)ccc3c2=O)cs1	FBA Mtb inh 42 | Mtb FBA confirm inactive | GDH-TPI counter-2 inactive
CCN(CC)c1cc(C)c(C#N)c2nc3ccccc3n12	none
O=C(NCCc1c[nH]c2ccccc12)OCc1cn(Cc2cc(F)cc(F)c2)nn1	none (no result: Mtb betalactam, RecA intein inh, FBA Mtb inh, GDH-TPI counter-1)
COc1ccc(S(=O)(=O)Nc2c(NC3CCCCC3)c3ccccc3oc2=O)cc1Cl	FBA Mtb inh 29 | Mtb FBA confirm active | GDH-TPI counter-2 active
COc1ccc(S(=O)(=O)NCC(=O)N2CCN(c3ccccn3)CC2)c(OC)c1	none (no result: Mtb betalactam, RecA intein inh, FBA Mtb inh, GDH-TPI counter-1)
Cc1ccc(-c2csc3nc[nH]c(=O)c23)c(C)c1	none
N#Cc1c(-c2cccs2)cc(-c2cccnc2)nc1N	FBA Mtb inh 87.5 | Mtb FBA confirm 102.3 | GDH-TPI counter-2 80.8
O=C(CSc1nnc(-c2ccccn2)n1-c1ccccc1)c1ccc(Cl)c(Cl)c1	none (no result: Mtb betalactam, RecA intein inh, FBA Mtb inh, GDH-TPI counter-1)
Cc1cc(OC(C)C(=O)NCC(O)c2ccccc2)c2c3c(c(=O)oc2c1)CCCC3 (stereo unspecified)	FBA Mtb inh 81.1 | Mtb FBA confirm 169.3 | GDH-TPI counter-2 130.6
Cc1ccc2[nH]c3c(c2c1)CCC3=O	FBA Mtb inh 65.0 | Mtb FBA confirm active | GDH-TPI counter-2 162.1
